Source: PubChem BioAssay (several laboratories)
An excerpt weighted towards active compounds, which were near 0.92% of everything screened.
Rv3671c inh – Rv3671c (M. tuberculosis) protease inhibition; P9WHR9; inhibition, % at 5.96 µM; 0.048% of 320,000 active; AID 2606; in the data active means inhibition above about 38%;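 further: extracellular domain of Rv3671c used as enzyme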
UGM FP inh – inhibitors of M. tuberculosis UDP-galactopyranose mutase. purified UGM, fluorescence polarization probe displacement. inhibition, % at 10 µM. 0.06% of 320,000 active; in the data active means inhibition above about 10%, passing the limit was not always enough
Target sequence (P9WIQ1 whole entry, looked up): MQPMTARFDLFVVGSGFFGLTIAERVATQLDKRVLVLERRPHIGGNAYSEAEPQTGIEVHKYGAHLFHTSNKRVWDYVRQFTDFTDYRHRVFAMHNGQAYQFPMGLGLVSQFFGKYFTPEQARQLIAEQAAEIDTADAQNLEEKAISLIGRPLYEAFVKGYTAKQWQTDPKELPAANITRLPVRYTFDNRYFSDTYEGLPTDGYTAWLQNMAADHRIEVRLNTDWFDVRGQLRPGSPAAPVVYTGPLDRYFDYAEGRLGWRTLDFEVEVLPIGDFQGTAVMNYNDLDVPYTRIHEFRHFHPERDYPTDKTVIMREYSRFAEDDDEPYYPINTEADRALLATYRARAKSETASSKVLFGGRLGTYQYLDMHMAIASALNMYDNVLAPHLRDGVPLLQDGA
Mtb bLac sens – beta-lactam sensitization of Mtb H37Rv; M. tuberculosis H37Rv growth with meropenem, percent inhibition; inhibition, % at 25 µM; 0.27% of 330,000 active; AID 434955;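 further: growth measured after seven days incubation then overnight dye step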
Mtb hypoxia rep – inhibitors of hypoxia-regulated fluorescent reporter in Mycobacterium tuberculosis; M. tuberculosis hypoxia-regulated fluorescent reporter, fluorescence; fluorescence inhibition, % (concentration not given with the values); 0.1% of 300,000 active; in the data active means fluorescence inhibition mostly above about 23%, no sharp cut-off; inactive means mostly below about 17%
FadD28 binding – blocks FadD28 binding to the bisubstrate probe; fluorescence polarization; inhibition, % at 12.5 µM; 0.22% of 360,000 active; AID 588549; in the data active means inhibition above about 8.5%, passing the limit was not always enough
RecA splice inh – blocks M. tuberculosis RecA intein splicing; P9WHJ3; cell-free RecA intein splicing, fluorescence; inhibition, % (concentration not given with the values); 0.75% of 290,000 active; AID 2221; in the data active means inhibition above about 30%
GFP chromo cs – counter-screen GFP chromophore formation inhibition | EC50, µM | cell-free GFP chromophore formation, fluorescence | AID 434968 | shares compounds with RecA splice inh | 83% of 2,100 active
A number is an active result; - = inactive; ? = inconclusive; . = not tested or not shown. Unless noted, how the calls were made is not given here.

SMILES	Rv3671c inh	UGM FP inh	Mtb bLac sens	Mtb hypoxia rep	FadD28 binding	RecA splice inh	GFP chromo cs
CCCc1cc(=O)[nH]c2nnc(SCC(=O)N3CC(C)OC(C)C3)n12 (stereo not drawn)	-	-	-	-	-	-	.
CCCCCN(C(=O)CCC(=O)OCC(=O)N(C)Cc1ccccc1C)c1c(N)n(CCCC)c(=O)[nH]c1=O	-	-	-	-	-	-	.
Cc1ccc(S(=O)(=O)NCCCN(C)C)cc1	-	-	-	-	-	-	.
CCCCNC(=O)CSc1nc2ccccc2c(=O)n1Cc1ccc2c(c1)OCO2	-	-	-	-	-	-	.
COc1cccc(C(C[N+](=O)[O-])c2c(C)[nH]n(-c3ccccc3)c2=O)c1 (stereo not drawn)	-	-	-	.	-	96	27
O=C(O)c1ccc(N/N=C/c2ccncc2)cc1	-	-	-	.	-	-	.
COc1ccc(S(=O)(=O)Nc2cc(SCC(=O)O)c(O)c3ccccc23)cc1	-	-	-	-	-	96	0.65
COc1cccc([C@@H]2CC=C(C(=O)O)[C@H](c3ccccc3)N2S(=O)(=O)c2ccc(C)cc2)c1	-	-	-	.	-	.	.
COCCn1c(SCC(=O)NCc2ccc(F)cc2)nc2ccccc21	-	-	-	-	-	-	.
O=C1C=C(N2CCCCC2)c2ccccc2C1=O	-	-	-	-	-	98	2
CCCc1[nH]nc2c1C(c1ccc(OC)cc1OC)C(C#N)=C(N)O2 (stereo not drawn)	-	-	-	-	-	79	17
O=C1c2cc(F)ccc2-n2c1nc1ccccc1c2=O	-	-	?	.	-	94	-
Cc1cc(C)cc(NC(=S)N=Nc2c(O)n(C)c3ccc(S(=O)(=O)N4CCOCC4)cc23)c1	-	-	-	-	-	-	.
O=C(O)CC1S/C(=N/N=C/c2ccc(-c3ccccc3[N+](=O)[O-])o2)NC1=O (stereo not drawn)	-	-	-	.	-	43	17
O=C1C(Cl)=C(N2CCCCCC2)C(=O)N1c1ccccc1Cl	-	-	?	-	-	-	.
CC(Sc1ccccn1)C(=O)Nc1ccc2c(c1)OCO2 (stereo not drawn)	-	-	-	-	-	.	.
C(=C(c1ccccc1)c1ccccc1)c1ccccn1	-	-	-	-	-	-	.
Cc1cc(C)c(S(=O)(=O)/N=C2/C=C(SCC(=O)O)C(=O)c3ccccc32)cc1C	.	.	.	.	-	.	.
Cc1ccc(N2C(=O)C3C4C=CC(CNC(=S)N5CCN(c6ccccn6)CC5)(O4)C3C2=O)cc1 (stereo not drawn)	-	-	-	.	-	-	.
O=C(CNC(=O)c1ccccc1)N/N=C/c1ccc([N+](=O)[O-])o1	-	-	-	.	-	58	-
CCOc1cc(C2C(C#N)=C(N)Oc3n[nH]c(-c4ccncc4)c32)cc([N+](=O)[O-])c1O (stereo not drawn)	-	-	-	-	-	-	.
CN(CC(=O)Nc1ccc(C#N)cc1)CC(=O)Nc1ccc(N2CCOCC2)cc1	-	-	-	-	-	-	.
Cc1ccc(C(C[N+](=O)[O-])c2c(N)n(C)c(=O)n(C)c2=O)cc1 (stereo not drawn)	-	-	-	.	-	-	.
COc1ccc(CNC(=O)C(c2ccc(C)o2)N(C(=O)c2snc(C(N)=O)c2N)c2ccccc2OC)cc1 (stereo not drawn)	-	-	-	-	.	36	-
Cc1cc(C)c(C(CC(=O)c2cccs2)C(C#N)C#N)c(C)c1 (stereo not drawn)	-	-	-	-	-	83	8.6
SMILES	Rv3671c inh	UGM FP inh	Mtb bLac sens	Mtb hypoxia rep	FadD28 binding	RecA splice inh	GFP chromo cs
CCN(CC)C(=O)c1cccc2c1C(=O)c1ccccc1-2	-	-	-	-	-	.	.
COc1ccc(/C=C2\SC(=S)N(NC(=O)c3ccncc3)C2=O)cc1OC	-	-	-	.	.	-	.
CC(=O)c1c(Cl)nc2cccc3c2c1-c1ccccc1C3=O	-	-	-	.	-	33	-
CC(C)NC(=O)C1(C)CCN1Cc1cccc(Cl)c1 (stereo not drawn)	.	.	.	.	-	.	.
CC1CN(C(C)CO)C(=O)c2cccc(NS(C)(=O)=O)c2OC1CN(C)CC1CCCCC1 (stereo not drawn)	.	.	.	-	.	.	.
O=C(CS(=O)c1ccc(C(F)(F)F)cc1[N+](=O)[O-])Oc1ccccc1 (stereo not drawn)	-	-	-	-	-	66.0	14.8
CNCc1ccccc1Sc1ccc(O)c(O)c1	-	-	-	-	-	88	3.3
Nc1cc2nn(-c3ccccc3)nc2cc1Cl	.	.	.	-	-	63	37
COc1cc(/C=C2/SC(N)=NC2=O)ccc1Oc1ccc([N+](=O)[O-])cc1[N+](=O)[O-]	-	-	-	-	-	-	.
C#CCOc1ccc(/C=C2/C(=O)N(c3cccc(C(=O)O)c3)N=C2C)cc1OC	-	-	-	.	-	71	3.4
CCOC(=O)C1Nc2ccccc2C2c3ccccc3CC12 (stereo not drawn)	-	-	-	-	-	-	.
O=C(CCl)Nc1ccc(N=Nc2ccccc2)cc1	.	.	.	-	-	79	30
Fc1cccc(CSc2nnc3c(n2)[nH]c2ccccc23)c1	-	-	-	-	-	-	.
Cc1onc(-c2ccccc2)c1C(=O)N/N=C/c1ccc([N+](=O)[O-])c(O)c1	-	-	-	.	-	-	.
CCS(=O)(=O)C1=NN2C(=N)/C(=C\c3ccc(OC(=O)c4ccco4)c(OC)c3)C(=O)N=C2S1	-	-	-	.	-	-	.
COc1ccc(Nc2ccc3c(c2)=NC2(CCCCC2)[N+]=3[O-])cc1	-	-	-	-	-	79	10
O=C(c1cc(F)c(F)cc1Cl)N1CCN(c2ccc([N+](=O)[O-])c3ncccc23)CC1	-	-	-	-	-	32	23
Cc1ccc(S(=O)(=O)N2CCOCC2)cc1C(=O)OCC(=O)N(Cc1ccccc1)C(C)C	-	-	-	-	-	.	.
CC(C)CC1C(C#N)=C(N)Oc2c1c(=O)oc1ccccc21 (stereo not drawn)	-	-	-	-	-	-	.
O=c1[nH]c(=S)[nH]c2nc(-c3ccccc3)cnc12	-	-	-	-	-	-	.
COCCNC(=O)c1c[nH]n2c(=O)cc(C3CCN(C(=O)OC(C)(C)C)CC3)nc12	-	-	-	-	-	-	.
COc1ccccc1/C=C/C1(C(=O)NC2CCCC2)CC(=O)N1c1ccc(F)cc1 (stereo not drawn)	-	-	-	-	-	57	22
CN(N)C(=S)Nc1ccc(Cl)cc1	-	-	-	-	-	31	-
CC(C)(C)c1cnnn1-c1ccc(C=O)cc1	-	-	-	-	-	-	.
Cn1c(SCC(=O)NCc2ccc(F)cc2)nc2ccccc21	-	-	-	-	-	31	-
CCc1cccc(CC)c1NC(=O)/C(C#N)=C/c1ccccc1C(F)(F)F	-	-	-	-	-	31	32
Cc1cccc(CSc2nc3c(c(-c4cccs4)c2C#N)CN(C)CC3)c1	-	-	-	-	-	61	25
CCOc1ccc(N=Nc2c(N)[nH][nH]c2=O)cc1	-	-	-	-	-	54	18
